Experimental data published in the supplement of paper PMC12494721.
Counter-ions that a name gives are not always drawn.

What was measured:
Details in all cases: incubation time: 27 h, anaerobic, 37 °C;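 for the amine columns active = adjusted P below 0.05 in both replicates with a change the same way and a mean fold change under 0.8 or over 1.25; inactive = the rest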
[1] = system: Clostridium sporogenes DSM 1664; test: growth (OD595) fold change vs plate DMSO controls (fold change (ratio)); higher = more growth
In short: (§1)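 To obtain OD, 595 nm absorbance readings were blank-subtracted, corrected for compound background using 20 µM compound solutions in water, and multiplied by a calibration factor of 5. They came from 96-well mGAM cultures grown anaerobically for 27 h at 37 °C and shaken before reading. Growth is the fold change relative to the median of plate DMSO controls. Two biological replicates were averaged, and fold changes above 1.5 were set to NA.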

Escherichia coli IAI1 [2] = test: as above
In short: as §1

[3] = system: Klebsiella aerogenes DSM 30053; test: as above
In short: as §1

[4] = system: Ruminococcus gnavus DSM 108212; test: as above
In short: as §1

[5] = system: Klebsiella aerogenes DSM 30053; test: fold change of Histamine concentration vs plate DMSO controls (fold change (ratio)); higher = more amine produced, active = hit call of the paper (significant change in both replicates, either direction)
In short: (§2)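 Each value is the fold change relative to DMSO-only wells on the same plate. Four gut bacterial strains were grown anaerobically in mGAM at 37 °C for 27 h in 80 µL wells, starting at OD 0.1 before a 1:1 dilution, with compounds at 20 µM final (sweeteners 50 µM). Whole cultures were extracted with cold acetonitrile/methanol containing 0.1% formic acid, centrifuged, and amines were quantified by LC–triple-quadrupole MS (dynamic MRM) against external calibration curves with within-batch drift correction. Values are means of 2 biological replicates.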

[6] = system: Clostridium sporogenes DSM 1664; test: fold change of Tryptamine concentration vs plate DMSO controls (fold change (ratio)); higher = more amine produced, active = hit call of the paper (significant change in both replicates, either direction)
In short: as §2

[7] = system: Ruminococcus gnavus DSM 108212; test: as above
In short: as §2

Escherichia coli IAI1 [8] = test: fold change of Putrescine concentration vs plate DMSO controls (fold change (ratio)); higher = more amine produced, active = hit call of the paper (significant change in both replicates, either direction)
In short: as §2

[9] = system: Klebsiella aerogenes DSM 30053; test: as above
In short: as §2

Escherichia coli IAI1 [10] = test: fold change of Cadaverine concentration vs plate DMSO controls (fold change (ratio)); higher = more amine produced, active = hit call of the paper (significant change in both replicates, either direction)
In short: as §2

[11] = system: Klebsiella aerogenes DSM 30053; test: as above
In short: as §2

[12] = system: Ruminococcus gnavus DSM 108212; test: fold change of 2-Phenylethylamine concentration vs plate DMSO controls (fold change (ratio)); higher = more amine produced, active = hit call of the paper (significant change in both replicates, either direction)
In short: as §2

Structure (SMILES) | growth [1] | growth (Escherichia coli IAI1 [2]) | growth [3] | growth [4] | fold change of Histamine concentration [5] | fold change of Tryptamine concentration [6] | fold change of Tryptamine concentration [7] | fold change of Putrescine concentration (Escherichia coli IAI1 [8]) | fold change of Putrescine concentration [9] | fold change of Cadaverine concentration (Escherichia coli IAI1 [10]) | fold change of Cadaverine concentration [11] | fold change of 2-Phenylethylamine concentration [12]
CC[N+](C)(C)c1cccc(O)c1 [Edrophonium chloride] (20 µM) | 1.07 | 1.06 | 1.01 | 1.17 | 1.07 (inactive) | 0.998 (inactive) | 1.14 (inactive) | 1.01 (inactive) | 1.03 (inactive) | 0.919 (inactive) | 1 (inactive) | 1.11 (inactive)
Cc1cc(C#N)cc(C)c1Oc1nc(Nc2ccc(C#N)cc2)nc(N)c1Br [Etravirine] (20 µM) | 1.06 | 1.01 | 1.13 | 1.03 | 1.01 (inactive) | 1.03 (inactive) | 0.995 (inactive) | 1.03 (inactive) | 1 (inactive) | 1.04 (inactive) | 0.981 (inactive) | 1.03 (inactive)
CC1(C)S[C@@H]2[C@H](NC(=O)[C@H](N)c3ccccc3)C(=O)N2[C@H]1C(=O)O [Ampicillin trihydrate] (20 µM) | 0 | 0.431 | 0.91 | 0 | 0.914 (inactive) | 0.01 (active) | 0.0662 (active) | 2.31 (active) | 1.03 (inactive) | 2.29 (active) | 1.06 (inactive) | 0.0431 (active)
CCC(=O)OCC(=O)[C@@]1(OC(=O)CC)[C@H](C)C[C@H]2[C@H]3[C@H]([C@@H](O)C[C@@]21C)[C@@]1(C)C=CC(=O)C=C1C[C@H]3Cl [Alclometasone dipropionate] (20 µM) | 1.15 | 1.07 | 1.01 | 0.881 | 1.04 (inactive) | 1 (inactive) | 0.947 (inactive) | 1.03 (inactive) | 1.02 (inactive) | 0.986 (inactive) | 0.997 (inactive) | 0.97 (inactive)
CCOC(=O)C(C)(C)Oc1ccc(Cl)cc1 [Clofibrate] (20 µM) | 1.24 | 1.23 | 1.03 | 0.977 | 1.07 (inactive) | 1.04 (inactive) | 1 (inactive) | 1.18 (inactive) | 1.03 (inactive) | 0.919 (inactive) | 0.996 (inactive) | 0.97 (inactive)
CC(=O)OCC(=O)[C@@]12OC(C)(C)O[C@@H]1C[C@H]1[C@@H]3C[C@H](F)C4=CC(=O)C=C[C@]4(C)[C@@]3(F)[C@@H](O)C[C@@]12C [Fluocinonide] (20 µM) | 0.81 | 0.961 | 0.997 | 0.976 | 1 (inactive) | 1.07 (inactive) | 0.936 (inactive) | 0.978 (inactive) | 1 (inactive) | 0.972 (inactive) | 0.988 (inactive) | 0.911 (inactive)
COc1ncnc(NS(=O)(=O)c2ccc(N)cc2)c1OC [Sulfadoxine] (20 µM) | 1 | 1.01 | 1.04 | 1.19 | 1.02 (inactive) | 0.997 (inactive) | 0.985 (inactive) | 1.01 (inactive) | 0.997 (inactive) | 1 (inactive) | 1.01 (inactive) | 0.968 (inactive)
CN(C)CCOC(C)(c1ccccc1)c1ccccn1 (stereo unspecified) [Doxylamine succinate] (20 µM) | 1.13 | 0.972 | 1.01 | 1.05 | 1.01 (inactive) | 0.943 (inactive) | 0.988 (inactive) | 1.01 (inactive) | 1.01 (inactive) | 0.924 (inactive) | 1 (inactive) | 0.891 (inactive)
C[C@H](N)[C@H](O)c1cccc(O)c1 [Metaraminol bitartrate] (20 µM) | 1.04 | 0.987 | 1.09 | 0.95 | 1.04 (inactive) | 1.05 (inactive) | 1.08 (inactive) | 1.02 (inactive) | 1.02 (inactive) | 0.982 (inactive) | 0.998 (inactive) | 1.12 (inactive)
O=S(=O)([O-])NC1CCCCC1.[Na+] [Sodium cyclamate] (50 µM) | 1.01 | 1.02 | 0.974 | 1.03 | 1.04 (inactive) | 1.01 (inactive) | 1.01 (inactive) | 1.03 (inactive) | 1.02 (inactive) | 1.05 (inactive) | 1 (inactive) | 1.02 (inactive)
COc1ccc(CN(CCN(C)C)c2ccccn2)cc1 [Pyrilamine maleate] (20 µM) | 1.02 | 0.962 | 0.981 | 0.868 | 1.02 (inactive) | 1.02 (inactive) | 1.02 (inactive) | 0.811 (inactive) | 1.07 (inactive) | 1.57 (active) | 1.04 (inactive) | 0.963 (inactive)
Cc1c(Cl)cccc1Nc1ccccc1C(=O)O [Tolfenamic acid] (20 µM) | 1.18 | 1.01 | 1.06 | 1.14 | 0.917 (inactive) | 0.901 (inactive) | 0.951 (inactive) | 1.07 (inactive) | 0.984 (inactive) | 1.07 (inactive) | 1.01 (inactive) | 0.937 (inactive)
CC/C(=C(/CC)c1ccc(O)cc1)c1ccc(O)cc1 [Diethylstilbestrol] (20 µM) | 0.583 | 0.984 | 1 | 0.991 | 1.03 (inactive) | 0.432 (active) | 0.88 (inactive) | 1 (inactive) | 1.01 (inactive) | 1.02 (inactive) | 0.993 (inactive) | 0.865 (inactive)
CC(C)Cn1cnc2c(N)nc3ccccc3c21 [Imiquimod] (20 µM) | 1.1 | 0.977 | 1.02 | 0.323 | 0.998 (inactive) | 0.888 (inactive) | 0.149 (active) | 0.988 (inactive) | 1.02 (inactive) | 1.04 (inactive) | 1 (inactive) | 0.162 (active)
Cc1cc(=O)n(-c2ccccc2)n1C [Antipyrine] (20 µM) | 1.04 | 0.959 | 1.03 | 0.869 | 0.98 (inactive) | 1.03 (inactive) | 1.01 (inactive) | 0.999 (inactive) | 1 (inactive) | 1.01 (inactive) | 0.999 (inactive) | 1.02 (inactive)
CO[C@H]1/C=C/O[C@@]2(C)Oc3c(C)c(O)c4c(O)c(c(/C=N/N5CCN(C)CC5)c(O)c4c3C2=O)NC(=O)/C(C)=C\C=C\[C@H](C)[C@H](O)[C@@H](C)[C@@H](O)[C@@H](C)[C@H](OC(C)=O)[C@@H]1C [Rifampicin] (20 µM) | 0.000637 | 0.224 | 0.627 | 0.187 | 0.732 (inactive) | 0.0227 (active) | 0.145 (active) | 0.718 (active) | 0.768 (inactive) | 1.14 (inactive) | 1.06 (inactive) | 0.131 (active)
Cc1cc(-n2c(=O)[nH]c(=O)n(C)c2=O)ccc1Oc1ccc(SC(F)(F)F)cc1 [Toltrazuril] (20 µM) | 1.1 | 0.997 | 1.05 | 1.09 | 0.976 (inactive) | 0.941 (inactive) | 0.792 (inactive) | 1.01 (inactive) | 1 (inactive) | 1.08 (inactive) | 1.01 (inactive) | 0.81 (inactive)
CC(=O)c1ccc(S(=O)(=O)NC(=O)NC2CCCCC2)cc1 [Acetohexamide] (20 µM) | 0.85 | 1.02 | 0.972 | 1.33 | 1.05 (inactive) | 1.03 (inactive) | 0.951 (inactive) | 0.999 (inactive) | 1 (inactive) | 1.05 (inactive) | 0.984 (inactive) | 0.942 (inactive)
Cc1nc2ccccc2n1Cc1ccc(Cl)cc1 [Chlormidazole] (20 µM) | 0.927 | 0.947 | 0.963 | 0.899 | 1.06 (inactive) | 1 (inactive) | 0.899 (inactive) | 0.947 (inactive) | 0.978 (inactive) | 0.982 (inactive) | 0.989 (inactive) | 0.854 (inactive)
COc1ccc(C(=O)NCc2ccc(OCCN(C)C)cc2)cc1OC [Itopride] (20 µM) | 1.15 | 1.1 | 1.08 | 1.2 | 0.925 (inactive) | 1.05 (inactive) | 1.04 (inactive) | 1.09 (inactive) | 0.98 (inactive) | 0.942 (inactive) | 1.06 (inactive) | 1.04 (inactive)
S=c1[nH]cnc2nc[nH]c12 [Mercaptopurine] (20 µM) | 1.07 | 1.1 | 0.98 | 0.869 | 1.05 (inactive) | 1.01 (inactive) | 0.944 (inactive) | 1.06 (inactive) | 1 (inactive) | 0.879 (inactive) | 0.999 (inactive) | 0.959 (inactive)
NS(=O)(=O)Cc1noc2ccccc12 [Zonisamide] (20 µM) | 0.883 | 1.01 | 0.994 | 1.01 | 1.02 (inactive) | 1.07 (inactive) | 0.863 (inactive) | 1.07 (inactive) | 1.01 (inactive) | 1.05 (inactive) | 1 (inactive) | 0.806 (inactive)
CCCc1cc(=O)[nH]c(=S)[nH]1 [Propylthiouracil] (20 µM) | 0.934 | 1.06 | 0.995 | 1.05 | 0.972 (inactive) | 1.03 (inactive) | 1.04 (inactive) | 1.05 (inactive) | 1.01 (inactive) | 0.974 (inactive) | 0.995 (inactive) | 1.03 (inactive)
